Results taken from the supplement of paper PMC12350171.
Counter-ions that a name gives are not always drawn. Values without a mark were called inactive.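 The calls were made as follows: active = normalised median growth AUC below 0.1 of DMSO control; inactive = AUC 0.1 or higher.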

Test system: P. vulgatus RND KO
Assay: growth AUC normalised to DMSO control (median) (fraction of control); higher = less growth inhibition, active = hit call of the paper
Details: 20 µM
Method in brief: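 Strains were passaged twice overnight without oxygen, then grown in mGAM in 96-well plates with each approved-drug library compound at 20 μM and 1% DMSO, starting at OD578 0.01. OD578 was read hourly for 24 h inside an anaerobic incubator. Curves were truncated at entry into stationary phase, and the trapezoidal-rule area under the curve was normalised to same-plate vehicle wells. The value is the median across three biological replicates.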
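Also: active when median AUC fell below 0.1.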

Row | Compound | growth AUC normalised to DMSO control
1 | O=C(Oc1cccc2cccnc12)c1ccccc1 [Benzoxiquine] | 0.935
2 | CC1=NN(c2ccccc2)C(=O)C1 [Edaravone] | 0.998
3 | COc1ccc(C(=O)CC(=O)c2ccc(C(C)(C)C)cc2)cc1 [Avobenzone] | 0.939
4 | CCCCc1oc2ccc(NS(C)(=O)=O)cc2c1C(=O)c1ccc(OCCCN(CCCC)CCCC)cc1 [Dronedarone hydrochloride] | 1.01
5 | CCC[C@@H]1C[C@@H](C(=O)N[C@@H]([C@H]2O[C@H](SC)[C@H](OP(=O)(O)O)[C@@H](O)[C@H]2O)[C@H](C)Cl)N(C)C1 [Clindamycin Phosphate] | 0.844
6 | O=C1[C@H]2CCCC[C@H]2C(=O)N1CCCCN1CCN(c2nsc3ccccc23)CC1 [Perospirone hydrochloride] | 0.997
7 | CCN(CC)CCOCCOC(=O)C(CC)(CC)c1ccccc1 [Oxeladin citrate] | 1
8 | O=C(O)c1cc(=O)[nH]c(=O)[nH]1 [Orotic acid] | 0.976
9 | CC(=O)Oc1ccc(C(=C2CCCCC2)c2ccc(OC(C)=O)cc2)cc1 [Cyclofenil] | 0.903
10 | CC(COc1ccccc1)NN (stereo not drawn) [Phenoxypropazine dihydrochloride] | 1.07
11 | CCCCOCCOCCOCc1cc2c(cc1CCC)OCO2 [Piperonyl butoxide] | 1.08
12 | Cc1nc2ccccc2n1Cc1ccc(Cl)cc1 [Chlormidazole] | 0.974
13 | CS(=O)(=O)c1ccc([C@@H](O)[C@@H](CF)NC(=O)C(Cl)Cl)cc1 [Florfenicol] | 0.0099 (active)
14 | Nc1c2ccccc2nc2ccccc12 [Aminacrine] | 1.07
15 | CN(C)C(=O)COC(=O)Cc1ccc(OC(=O)c2ccc(NC(=N)N)cc2)cc1 [Camostat mesylate] | 1.02
16 | CC(C)C[C@H](NC(=O)[C@@H](O)[C@H](N)Cc1ccccc1)C(=O)O [Ubenimex] | 0.448
17 | CCCC(=O)N1CCCN(c2nc(N)c3cc(OC)c(OC)cc3n2)CC1 [Bunazosin hydrochloride] | 1.01
18 | C=C1[C@H](CO)[C@@H](O)C[C@@H]1n1cnc2c(=O)[nH]c(N)nc21 [Entecavir] | 1
19 | CC(=O)OCC(=O)[C@@]1(O)CC[C@H]2[C@@H]3CCC4=CC(=O)C=C[C@]4(C)[C@@]3(F)[C@@H](O)C[C@@]21C [Isoflupredone acetate] | 1.03
20 | O=C(O)CNC(=O)c1ccccc1 [Hippuric acid] | 1.1
21 | O=C(O)Cc1ccccc1Oc1ccc(Cl)cc1Cl [Fenclofenac] | 0.992
22 | CNCC[C@@H](Oc1cccc2ccccc12)c1cccs1 [(R)-Duloxetine hydrochloride] | 1.02
23 | CCN1CC(CCN2CCOCC2)C(c2ccccc2)(c2ccccc2)C1=O (stereo not drawn) [Doxapram hydrochloride] | 1.05
24 | CC[N+]1(CC)CCC(=C(c2ccccc2)c2ccccc2)C1C (stereo not drawn) [Prifinium Bromide] | 0.997
25 | Cc1ccc(Nc2c(F)cccc2Cl)c(CC(=O)O)c1 [Lumiracoxib] | 0.985
26 | NC(=O)[C@@H]1CCCN1C(=O)[C@H](Cc1c[nH]cn1)NC(=O)[C@@H]1CCC(=O)N1 [Thyrotropin-Releasing Hormone] | 1.05
27 | CC(=O)c1cc2cccc(OCC(O)CNC(C)C)c2o1 (stereo not drawn) [Befunolol] | 1.03
28 | CN1CC(=O)N2[C@H](c3ccc4c(c3)OCO4)c3[nH]c4ccccc4c3C[C@@H]2C1=O [Tadalafil] | 0.919
